Assay outcomes (PubChem)
EP2 antag – EP2 receptor (human) inhibition; C6 glioma cells expressing human EP2, cAMP TR-FRET; cells stimulated with saturating PGE2; inhibition, % at 25 µM; hit rate 0.52% among 260,000;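 active means percent inhibition above 40 after rounding to a whole number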;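 further: rat C6 glioma host cells with rolipram phosphodiesterase inhibitor present; the protocol text gives 20 µM as final concentration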
EP2 mod – modulates human prostaglandin E2 receptor EP2 signaling. hit rate 0.83% among 260,000. EP2-expressing cells, cAMP HTRF FRET, PGE2 co-stimulation. AID 940. induction, % at 25 µM. P43116;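 active means compounds whose cAMP rise, as percent of the full-agonist control response, exceeds 60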;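 further: rat C6 glioma line stably carrying human EP2 under a CMV promoter; the protocol text gives 20 µM as final concentration; 100% = response of wells given 1 µM PGE2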
S1P3 antag – antagonists of human S1P3 receptor | Q99500 | hit rate 0.27% among 170,000 | inhibition, % at 4.98 µM | CHO S1P3 NFAT-BLA reporter, FRET fluorescence, antagonist mode | AID 485;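 active means inhibition above the plate cutoff, the mean inhibition of test wells on that plate plus 3 SD, cut at about 28% in these data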;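 further: cells challenged with S1P at its EC80 of 0.8 µM; blue over green emission ratio from cleaved BLA substrate after 4 h stimulation; 0% = S1P-stimulated wells and 100% = unstimulated DMSO-only wells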
S1P4 antagonist – blocks the human S1P4 receptor | O95977 | S1P4-expressing cells, antagonist mode, reporter read-out | inhibition, % at 4.98 µM | hit rate 0.26% among 220,000 | AID 1510; in the data active means inhibition above about 29%;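 further: 0% = wells stimulated with agonist and 100% = vehicle wells without agonist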
Target sequence (O95977 whole entry, looked up): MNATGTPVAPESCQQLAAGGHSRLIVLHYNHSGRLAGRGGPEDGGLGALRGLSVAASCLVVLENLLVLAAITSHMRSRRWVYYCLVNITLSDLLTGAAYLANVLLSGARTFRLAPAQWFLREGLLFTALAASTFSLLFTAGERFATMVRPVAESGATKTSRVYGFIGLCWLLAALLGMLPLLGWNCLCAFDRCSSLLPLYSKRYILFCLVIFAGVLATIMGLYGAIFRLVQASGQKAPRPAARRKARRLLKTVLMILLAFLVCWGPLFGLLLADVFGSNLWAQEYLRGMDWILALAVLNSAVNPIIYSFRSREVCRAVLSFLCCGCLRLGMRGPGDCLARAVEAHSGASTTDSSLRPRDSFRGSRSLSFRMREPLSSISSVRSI
Insulin prom inh – TRM-6 insulin promoter activity inhibition. inhibition, % at 2 µM. hit rate 0.9% among 130,000. TRM-6 cells (human fetal islet line), insulin promoter-eGFP reporter, imaging; reporter expression induced with tamoxifen;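 active means inhibition above the mean plus 3 SD, with well images judged a real hit on visual review, cut at about 60% in these data, passing the limit was not always enough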
S1P4 agonist – activates the human S1P4 receptor; activation, % at 4.98 µM; O95977; hit rate 0.35% among 220,000; AID 1509; S1P4-expressing cell line, agonist reporter assay; in the data active means activation above about 11%;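 further: 0% = DMSO vehicle and 100% = reference agonist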
S1P4 agonist cf – confirmation of human S1P4 receptor agonists | shares compounds with S1P4 agonist | S1P4 agonist cell-based reporter assay | activation, % at 4.98 µM | hit rate 7% among 740; in the data active means activation above about 12%;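 further: 0% = vehicle and 100% = full reference agonist response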
S1P1 ag – activates human S1P1, counter-screen for S1P4 agonists; shares compounds with S1P4 agonist; S1P1 agonist cell-based assay, activation; activation, % at 4.98 µM; hit rate 4% among 740; in the data active means activation above about 21%;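 further: 0% = vehicle wells and 100% = reference agonist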
An asterisk follows results filed as active; nt = no result given. Rows were chosen to be rich in hits. Some 2.4% of all compounds tested hit in one or more screens of this group.

SMILES	EP2 antag	EP2 mod	S1P3 antag	S1P4 antagonist	Insulin prom inh	S1P4 agonist	S1P4 agonist cf	S1P1 ag
Cc1cc(C)n(-c2ccc(C(=O)N3CCC4(CC3)NC(=O)c3ccccc3N4)cc2)n1	8	6	nt	nt	nt	nt	nt	nt
Cc1ccc(CN2CCN(Cc3cn[nH]c3-c3cccc(F)c3)CC2CCO)o1 (stereo unspecified)	1	-3	-6	-1	nt	15*	-1	-5
COc1ccc(C(=O)NCC(=O)OCC(=O)Nc2c(C)n(C)n(-c3ccccc3)c2=O)cc1	5	24	nt	-7	13	104*	-2	-7
CC(/C=N/N1CCN(c2ccccn2)CC1)=C\c1ccccc1	8	-13	14	-1	nt	11*	0	2
CCOC(=O)N1CCC(N2Cc3cccc(C(=O)Nc4ccc(CC)cc4)c3C2=O)CC1	4	12	nt	-9	7	12*	-3	-3
Cc1ccc(/C=N/NC(=O)c2cccnc2)s1	6	-13	10	-1	nt	13*	-1	0
CCC(c1nnnn1C1CCCCC1)N(Cc1cccnc1)Cc1cc2ccc(OC)cc2[nH]c1=O (stereo unspecified)	21	-42	nt	nt	nt	nt	nt	nt
O=C(CCN1C(=O)c2ccccc2C1=O)NC1=NCCS1	5	12	7	-13	0	25*	-2	-6
COc1ccc(C(C)=O)cc1COc1ncnc2ccccc12	9	-19	-11	-23	-118	-2	nt	nt
CC(=O)N1CCCc2cc(C(O)CN3CCN(c4cccc(C)c4)CC3)ccc21 (stereo unspecified)	5	-32	nt	nt	nt	nt	nt	nt
Nc1n[nH]c2cc(=O)n(-c3cccc(C(F)(F)F)c3)nc12	14	-22	-2	-21	31	65*	-2	-7
CCOc1ccccc1C1C(C#N)=C(N)Oc2cc(C)n(C)c(=O)c21 (stereo unspecified)	2	23	nt	-8	-4	-4	nt	nt
Cc1ccc(-c2cc(N)c(=O)n(CC(=O)N3CCc4ccccc43)n2)o1	8	-63	nt	nt	nt	nt	nt	nt
CC1CN(S(=O)(=O)c2ccc(C(=O)Nc3nnc(-c4ccccn4)o3)cc2)CC(C)O1 (stereo unspecified)	10	20	-17	7	10	1	nt	nt
CCc1nc(N)c(C#N)c(-c2cccc3ccccc23)c1C	nt	24	nt	-3	35	16*	-2	-3
O=c1c2[nH]c3ccc(F)cc3c2ncn1CC1CCCO1 (stereo unspecified)	20	-26	-7	5	nt	38*	-2	1
O=C(NCc1ccccc1)N[C@@H](Cc1c[nH]c2ccccc12)C(=O)O	8	-7	-11	7	75*	14*	-1	0
O=C(/C=C/c1ccc(F)cc1)N1CCN(c2ccccn2)CC1	1	9	-6	-32	19	16*	-1	-5
CCc1nnc(NC(=O)CSc2nc3c(c(=O)n(C)c(=O)n3C)n2Cc2ccc(C)cc2)s1	12	2	nt	nt	nt	nt	nt	nt
N=c1oc2cc(O)ccc2cc1C(=O)Nc1nc2ccccc2s1	19	-38	-103	-76	nt	92*	80*	129*
C=CCN1C(=O)CS/C1=N\S(=O)(=O)c1ccc(Cl)cc1	3	21	0	-4	nt	11*	-2	-3
COC(=O)CSc1nnc(-c2cc3c(C)nn(-c4ccccc4)c3s2)n1C	6	-4	nt	nt	nt	nt	nt	nt
CCc1[nH]nc(NS(=O)(=O)c2ccc3c(c2)oc(=O)n3CC)c1C	2	-43	nt	nt	nt	nt	nt	nt
Cc1nnc(Sc2nc3c(c(=O)n(C)c(=O)n3C)n2Cc2ccccc2Cl)s1	1	nt	-14	2	22	3	nt	nt
COc1ccc(NC(=O)N(Cc2cc3cc4c(cc3[nH]c2=O)OCCO4)C2CCCC2)cc1	7	-63	nt	nt	nt	nt	nt	nt
SMILES	EP2 antag	EP2 mod	S1P3 antag	S1P4 antagonist	Insulin prom inh	S1P4 agonist	S1P4 agonist cf	S1P1 ag
CC(C)c1cc(C(=O)OCC(=O)NC(=O)NCc2ccco2)c(O)c(C(C)C)c1	6	54	-4	-4	nt	44*	36*	1
CCOC(=O)C1CCN(C(=O)CN(c2ccc(C)c(C)c2)S(C)(=O)=O)CC1	11	1	nt	nt	nt	nt	nt	nt
CC(/C=N/NC(=O)c1cc(-c2ccc(C)o2)[nH]n1)=C\c1ccccc1	10	7	-9	-10	nt	17*	-2	1
Cc1ccc(/C=C/C(=O)NCc2ccc(S(N)(=O)=O)cc2)o1	6	-2	-2	11	17	12*	-2	-2
Cc1nc(NCCN2CCOCC2)c2oc3ccccc3c2n1	-1	-21	nt	18	57	1	nt	nt
Cc1ccc2c(c1)cc(CN(Cc1cccs1)C(=O)C1CC1)c1nnnn12	6	50	nt	nt	nt	nt	nt	nt
CN(C1=C(N2CCCCC2)C(=O)c2ccccc2C1=O)c1ccccc1	7	64*	nt	-30	31	12*	-2	-5
O=C(CSc1nnc(-c2ccc(S(=O)(=O)N3CCCC3)cc2)o1)Nc1nccs1	6	-6	nt	nt	nt	nt	nt	nt
Cc1cc(C)nc(NC(=O)Cc2ccc([N+](=O)[O-])cc2)c1	2	27	-4	-28	22	30*	-3	-1
Cc1nn(-c2ccccc2)c2[nH]c(=O)c(CNC(c3ccccc3)c3ccco3)cc12 (stereo unspecified)	13	-23	nt	nt	nt	nt	nt	nt
CN(C)CCCC(=O)c1ccc2c(c1)OCO2	-1	6	nt	-11	-60	2	nt	nt
Cc1cc(C(=O)CSc2nc3ccccc3c(=O)[nH]2)c(C)n1CC1CCCO1 (stereo unspecified)	10	-58	12	-8	nt	53*	0	8
CCc1nnc(NC(=O)c2ccc(Cl)c(S(=O)(=O)N3CCc4ccccc4C3)c2)s1	12	-50	-1	-8	-47	20*	-2	1
O=C(NC1CCCCC1)N(CCc1ccccc1)Cc1cc2cc3c(cc2[nH]c1=O)OCCO3	9	48	nt	nt	nt	nt	nt	nt
CC1=NOC(=O)/C1=C\c1ccc(-c2ccc(Cl)c(C(=O)O)c2)o1	7	13	17	-14	40	1	nt	nt
Cc1ccc(C(=O)N(CC(=O)NC2CCCC2)c2ccc(Cl)cc2)s1	7	-23	nt	nt	nt	nt	nt	nt
CCC1CCCCN1C(=O)CSc1nnc(-c2ccc(C)cc2)o1 (stereo unspecified)	5	-13	nt	nt	nt	nt	nt	nt
CCc1ccc(C(=O)Nc2ccc(OC)c(S(=O)(=O)N3CCOCC3)c2)cc1	5	-14	-7	1	nt	0	nt	nt
Nc1nnc(SCC(=O)OCC(=O)Nc2ccc(Br)cc2)s1	7	1	-21	-11	nt	62*	-2	-5
COc1cc(S(=O)(=O)Nc2cc3c(cc2C(C)=O)OCO3)ccc1-n1cnnn1	8	-109	nt	nt	nt	nt	nt	nt
